In the library only some 11% were active in any assay of this set; here they are far more common.
Vaccinia Venus – inhibitors of vaccinia virus (Venus reporter); Vaccinia virus Venus reporter expression, fluorescence; Potency, µM (top dose mostly 36.5 µM), inactives show at the top dose activity change, negative = inhibition, hits mostly inhibitors; actives 0.46% (n = 330,000); AID 720580; calls by dose curve; tested in A549 cells; further: on the % scale 0 is the no-effect control and ±100 the full control effect; nearly all actives have a fitted effect of over 30% in size
Vaccinia mCherry – inhibitors of vaccinia virus infection (mCherry reporter signal) | Vaccinia virus mCherry reporter infection, fluorescence | Potency, µM (series often up to 36.5 µM), for inactives: top-dose activity change, negative = inhibition, most hits filed as inhibitors | actives 0.63% (n = 310,000); calls by dose curve; tested in A549 cells; further: on the % scale 0 is the no-effect control and ±100 the full control effect; nearly all actives have a fitted effect of over 35% in size
Pf growth 48h – inhibits P. falciparum growth in the first generation, 48 h. Potency, µM (series often up to 28.7 µM), without a hit: top-dose activity change, negative = inhibition, usual class: inhibitors. actives 5.9% (n = 310,000). P. falciparum luciferase growth in erythrocytes, 48 h. AID 504832; further: on the % scale 0 is the no-effect control and ±100 the full control effect
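Parasite viability was followed by luminescence of a genomically integrated firefly luciferase. Cultures held 0.1% parasitemia at 2% hematocrit (final), incubated under 5% CO2 at 37 C.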
NS1 function inh – inhibitors of influenza NS1 protein function. Potency, µM (titrated, usually from 46.1 µM), for the others: top-dose activity, positive = more growth. actives 0.4% (n = 270,000). AID 2326; calls by dose curve; further: actives are rising curves; nearly all actives have a fitted effect of over 50% in size
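Recovery from NS1-induced slow growth read by OD600 in budding yeast switched to galactose assay medium (pH 6.0, -URA) at 1:100 dilution. Compound 23 nl per well; the matching strain lacking NS1 serves as control.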
Pf growth 96h – P. falciparum growth inhibition at 96 hours | actives 6.9% (n = 320,000) | P. falciparum luciferase reporter growth, 96 h | Potency, µM (series often up to 28.7 µM), for the others: at the highest dose activity change, negative = inhibition, hits mostly inhibitors; further: on the % scale 0 is the no-effect control and ±100 the full control effect
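Delayed-death screen, second-generation endpoint: infected erythrocytes, 2% hematocrit, 0.05% parasitemia final; 96 hours at 37 C, 5% CO2; luciferase detection reagent; luminescence decrease equals reduced growth.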
HCV inhibitor – blocks hepatitis C virus; Huh7.5.1 HCVcc-Cre infection, luciferase reporter, 44 h; Potency, µM (highest dose often 41.8 µM), for the others: at the highest dose activity change, negative = inhibition, hits mostly inhibitors; actives 3.4% (n = 340,000); further: on the % scale 0 is the no-effect control and ±100 the full control effect
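A cell-based infection assay in which seeded cells (1,000 per well) receive test compound after 4 h, are inoculated with HCVcc-Cre at approximately 0.5 moi, and are incubated 44 h before luminescence detection.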
Starred values were filed as active, the others as inactive; i = inactive; ? = inconclusive; · = no result shown; [ ] = another dose, or the depositor's remark. Unless noted, the call rests on the fitted dose curve; in most records, active means well fitted inhibition curve with a large enough effect; inconclusive means small, poorly fitted or top-dose-only effect, or another doubt; inactive means no such curve, though single readings can be large or run the other way. Potency means the concentration at half of the fitted maximal effect.

SMILES	Vaccinia Venus	Vaccinia mCherry	Pf growth 48h	NS1 function inh	Pf growth 96h	HCV inhibitor
O=C(CN1C(=O)NC2(CCc3ccccc32)C1=O)c1ccccc1 (configuration not stated)	-10.6%	i	-8.0%	8.5%	12.0%	30.3%
COc1cccc(N2C(=O)C(CC(=O)Nc3cccc(F)c3)N(C3CCCC3)C2=O)c1 (configuration not stated)	-3.1%	-6.3%	·	·	·	·
O=C(N/N=C/c1ccc(Cl)c([N+](=O)[O-])c1)c1ccc2c(c1)OCCO2	-7.7%	-15.6%	·	·	·	-15.8%
Cc1cccc(N(C)S(=O)(=O)c2c(C)noc2C)c1	·	·	8.4%	3.3%	9.28µM*	8.2%
Cc1cc(C)cc(CC(Cc2nc3ccccc3[nH]2)c2nc3ccccc3[nH]2)c1 (configuration not stated)	14.1µM*	-14.4%[1.46 µM]	2.33µM*	-10.2%	121.4%	5.01µM*
O=[N+]([O-])c1ccc(/C=N/Nc2cc(Cl)nc(-c3ccccc3)n2)cc1	0.5%	-3.0%	?	16.2%	?	?
COc1cc(OC)cc(-c2c(-c3cccs3)c3cc(-c4ccc(OC)c(OC)c4)ccc3n2C)c1	-7.9%	i	6.57µM*	·	?	?
COc1cc(Cl)c(C)cc1NC(C)C(=O)Nc1cc(C(F)(F)F)ccc1N1CCOCC1 (configuration not stated)	-11.1%	-7.5%	0.147µM*	15.7%	0.0657µM*	5.7%
CC(C)Cn1c(N)c(C(=O)COC(=O)c2cccc(Cl)c2)c(=O)n(C)c1=O	-12.9%	-19.0%	5.6%	·	33.4%	2.24µM*
O=C(NCCn1cc(SCc2ccccc2)c2ccccc21)c1ccccc1F	-11.0%	i	?	-5.1%	?	11.2µM*
O=C(Cn1cnc2ccccc21)Nc1cc(C(F)(F)F)ccc1N1CCOCC1	·	·	4.65µM*	-6.3%	4.15µM*	6.0%
COc1ccc(Br)c(C(=O)N2CCN(S(=O)(=O)c3cccs3)CC2)c1	·	·	3.7µM*	16.7%	24.7%	8.0%
Cc1ccc(S(=O)(=O)N(C)c2ccc(C(=O)Nc3ccc(C)cn3)cc2)cc1	-7.9%	-9.8%	11.7µM*	·	?	5.01µM*
O=C(O)C1CCN(Cc2cccnc2)CC1	5.4%	-5.7%	11.7%	·	17.6%	5.0%
Cc1ccc(-c2nn(Cc3ccccc3)cc2C(=O)O)cc1	·	·	123.6%	4.3%	-0.3%	14.9%
CCN(CC(=O)Nc1cc(C)nn1-c1nc(C)cc(C)n1)Cc1ccccc1	-26.7%	-8.6%	·	-13.1%	4.15µM*	?
Cc1cc(C)n2c(Nc3ccc4c(c3)OCCO4)c(-c3ccco3)nc2n1	·	·	·	6.7%	11.7µM*	·
COc1ccc(-c2noc(CN(C)Cc3ccccc3)n2)cc1	·	·	20.7%	-13.7%	?	5.0%
CCN1CCN(c2ccc(S(=O)(=O)N3CCCCC3)cc2NC(=O)c2ccc([N+](=O)[O-])o2)CC1	10µM*	3.98µM*	13.1µM*	·	8.28µM*	3.55µM*
CCN(CC)C(=O)C(=O)c1cccn1-c1cccc(Cl)c1C#N	-1.9%	-4.3%	-11.7%	-2.6%	·	5.7%
O=C(O)c1cccc(Nc2c3ccccc3nc3ccccc23)c1	·	·	?	-131.1%	11.5%	-14.2%
Cc1ccc2c(c1)nnn2C1CCN(S(=O)(=O)c2ccc(C(=O)N3C(C)CCCC3C)cc2)CC1 (configuration not stated)	-28.3%	-21.7%	?	8.3%	?	6.31µM*
NC(=O)CC[C@@H]1NC(=O)[C@@H]2CCCN2C(=O)c2cc([N+](=O)[O-])cc(I)c2NCCC[C@@H](C(N)=O)NC1=O	1.7%	i	12.6%	8.8%	-15.3%	23.5%
Cc1ccc(-c2nc(NC(=O)c3ccc(S(=O)(=O)N(CCC#N)CCC#N)cc3)sc2-c2ccccc2)cc1	-5.7%	-3.9%	-25.1%	7.5%	11.7µM*	11.3%
Cn1c(-c2ccccc2)cnc1SCc1nc2ccccc2c(=O)[nH]1	·	·	198.2%	-16.8%	2.33µM*	?
